This passage reports outcome and AC50 results from PubChem BioAssay (EPA / NIEHS).

Test [1] concerns the target guinea pig Bradykinin Receptor B2 (BK2), BDKRB2 (gene 100135486) (UniProt O70526). As to the kind of experiment: NVS_GPCR_gBK2: NovaScreen (NVS) G Protein-Coupled Receptor Assay for guinea pig Bradykinin Receptor B2 (BK2) (AID 2283292). In outline: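 Guinea pig ileum membrane preparation incubated 1 h with radioligand and test chemical; bound counts measured after filtration. Primary duplicate screening at 25 uM, then singleton concentration series with a 50 uM top dose; DMSO as baseline.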

For test [2], the target named is rat Histamine Receptor (H3), Hrh3 (gene 85268) (UniProt Q9QYN8). As to the kind of experiment: NVS_GPCR_rH3: NovaScreen (NVS) G Protein-Coupled Receptor Assay for rat Histamine Receptor (H3) (AID 2283303). Put shortly: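 Filter-binding radioligand competition on rat forebrain membranes, 1 h incubation; compounds screened at 25 µM in duplicate and followed in concentration series to 50 µM, loss of bound signal vs DMSO.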

Test [3] deals with rat Neurokinin-1 Receptor (NK1), Tacr1 (gene 24807) (UniProt P14600). As to the kind of experiment: NVS_GPCR_rNK1: NovaScreen (NVS) G Protein-Coupled Receptor Assay for rat Neurokinin-1 Receptor (NK1) (AID 2283309). Put shortly:
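Competitive radioligand binding to NK1 in rat submaxillary membranes, 1 h incubation, filtration and scintillation read-out. Compounds first screened at 25 uM in duplicate, then concentration-response for actives; signal loss relative to DMSO.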

In test [4] the target is rat Adrenergic Receptor, Beta (Adrb), Non-selective Binding, Adrb1 (gene 24925) (UniProt P18090). Briefly: NVS_GPCR_rAdrb_NonSelective: NovaScreen (NVS) G Protein-Coupled Receptor Assay for rat Adrenergic Receptor, Beta (Adrb), Non-selective Binding (AID 2283298). In outline:
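Rat cortical membranes incubated 1 h with beta-adrenergic radioligand and test chemical; bound ligand measured by filtration and scintillation counting. Screen at 25 uM duplicate, then concentration series with 50 uM maximum; loss of signal versus DMSO.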

The target in test [5] is human Orphanin, Opioid Related Nociceptin Receptor 1 (ORL1), OPRL1 (gene 4987) (UniProt P41146). Briefly: NVS_GPCR_hORL1: NovaScreen (NVS) G Protein-Coupled Receptor Assay for human Orphanin, Opioid Related Nociceptin Receptor 1 (ORL1) (AID 2283283). Put shortly: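 Cell-free binding using HEK293-derived receptor protein: radioligand displacement measured by filter scintillation 1 hour after dosing. Primary testing at 25 uM in duplicate, followed by singleton concentration series up to 50 uM; DMSO served as negative control.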
Chain of human Orphanin, Opioid Related Nociceptin Receptor 1 (ORL1), OPRL1 (gene 4987) (P41146 whole entry, looked up): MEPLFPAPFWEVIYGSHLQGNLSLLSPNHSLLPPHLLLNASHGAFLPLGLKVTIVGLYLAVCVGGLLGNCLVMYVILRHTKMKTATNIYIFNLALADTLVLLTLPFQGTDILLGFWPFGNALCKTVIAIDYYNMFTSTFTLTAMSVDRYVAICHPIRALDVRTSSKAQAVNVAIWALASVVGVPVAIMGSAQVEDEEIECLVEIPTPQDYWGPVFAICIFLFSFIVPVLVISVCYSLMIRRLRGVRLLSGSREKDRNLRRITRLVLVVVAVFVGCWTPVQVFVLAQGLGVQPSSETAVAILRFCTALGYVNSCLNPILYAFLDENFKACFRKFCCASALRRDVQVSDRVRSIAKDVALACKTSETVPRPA

The target in the next test is Adra2b (gene 24174) (UniProt P19328). Briefly: NVS_GPCR_rmAdra2B: NovaScreen (NVS) G Protein-Coupled Receptor Assay for hybird cells Adrenergic, Alpha 2B Receptor (Adra2B) (AID 2283306). Put shortly:
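Compounds screened first at 25 uM in duplicate, with actives followed up in concentration-response; specific radioligand displacement from hybrid neuroglioma/blastoma cell membrane preparations measured by filter scintillation counting after 1 h, normalized to DMSO.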

Test [6] deals with human Opioid Receptor Delta 1 (Opiate D1), OPRD1 (gene 4985) (UniProt P41143). Briefly: NVS_GPCR_hOpiate_D1: NovaScreen (NVS) G Protein-Coupled Receptor Assay for human Opioid Receptor Delta 1 (Opiate D1) (AID 2283280). In outline:
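Membrane preparations from CHO cells bearing the human receptor were incubated 1 h with test chemical, and bound radioligand was counted after filtration. Actives from 25 uM duplicate screening were retested in concentration-response.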

The target in test [7] is guinea pig Serotonin, 5-Hydroxytryptamine Receptor 4 (5HT4), HTR4 (gene 100135548) (UniProt O70528). As to the kind of experiment: NVS_GPCR_g5HT4: NovaScreen (NVS) G Protein-Coupled Receptor Assay for guinea pig Serotonin, 5-Hydroxytryptamine Receptor 4 (5HT4) (AID 2283294). Put shortly:
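Compounds first screened in duplicate at 25 uM, actives followed up in concentration series. Binding measured as displacement of specific radioligand from guinea pig striatal membranes, 1 h, filter-based scintillation read-out versus DMSO baseline.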

Test [8] deals with rat Adrenergic, Alpha 1A Receptor (Adra1A), Adra1a (gene 29412) (UniProt P43140). As to the kind of experiment: NVS_GPCR_rAdra1A: NovaScreen (NVS) G Protein-Coupled Receptor Assay for rat Adrenergic, Alpha 1A Receptor (Adra1A) (AID 2283296). In outline:
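Filter radiodetection after 1 h competitive binding on CEC-pretreated rat cortical membranes. Duplicate single-point screening at 25 uM; active chemicals retested across concentration series.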

The target in test [9] is human Thromboxane A2 Receptor (TXA2), TBXA2R (gene 6915) (UniProt P21731). As to the kind of experiment: NVS_GPCR_hTXA2: NovaScreen (NVS) G Protein-Coupled Receptor Assay for human Thromboxane A2 Receptor (TXA2) (AID 2283282).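 Note: actives reduce bound radioligand signal relative to DMSO baseline.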 In outline:
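Filter scintillation counting of bound radioligand, human platelet protein, 1 h exposure. Single-concentration duplicates (25 uM) first, concentration-response follow-up for actives. Binding loss scored against DMSO baseline.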

The test system of test [10] is 5-hydroxytryptamine receptor 2C (pig). Briefly: NVS_GPCR_p5HT2C: NovaScreen (NVS) G Protein-Coupled Receptor Assay for pig Serotonin, 5-Hydroxytryptamine Receptor 2C (5HT2C) (AID 2283288). In outline: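 Radioligand displacement on membranes from pig choroid plexus, detected by filter scintillation counting after 1 h. Tested first at a single 25 uM in duplicate, then in concentration-response for actives; DMSO served as baseline.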

For test [11], the target named is mouse Cholecystokinin, CCK2 Receptor (CCKB), Cckbr (gene 12426) (UniProt P56481). Briefly: NVS_GPCR_mCKKBCentral: NovaScreen (NVS) G Protein-Coupled Receptor Assay for mouse Cholecystokinin, CCK2 Receptor (CCKB) (AID 2283293). In outline: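 Mouse forebrain membrane preparation incubated 2 h with chemical and radioligand; bound radioactivity counted after filtration. Single-concentration duplicate screen at 25 uM, then concentration series to 50 uM max for hits, DMSO as baseline.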
Chain of mouse Cholecystokinin, CCK2 Receptor (CCKB), Cckbr (gene 12426) (P56481 whole entry, looked up): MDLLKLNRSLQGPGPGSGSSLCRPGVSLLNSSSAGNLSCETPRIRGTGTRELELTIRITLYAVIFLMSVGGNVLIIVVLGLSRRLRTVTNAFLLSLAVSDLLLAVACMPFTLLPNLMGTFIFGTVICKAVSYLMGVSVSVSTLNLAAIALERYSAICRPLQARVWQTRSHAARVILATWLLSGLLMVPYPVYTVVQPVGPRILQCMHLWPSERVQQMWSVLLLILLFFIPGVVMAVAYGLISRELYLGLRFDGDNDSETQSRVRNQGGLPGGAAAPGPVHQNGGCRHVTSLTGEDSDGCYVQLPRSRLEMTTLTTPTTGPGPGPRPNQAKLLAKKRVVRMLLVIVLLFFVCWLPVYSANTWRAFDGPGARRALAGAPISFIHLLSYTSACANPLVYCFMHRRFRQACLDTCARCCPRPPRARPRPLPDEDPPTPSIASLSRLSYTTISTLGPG

Test [12] has as its target rat Adrenergic Receptor, Alpha 2 (Adra2), Non-selective Binding, Adra2a (gene 25083) (UniProt P22909). As to the kind of experiment: NVS_GPCR_rAdra2_NonSelective: NovaScreen (NVS) G Protein-Coupled Receptor Assay for rat Adrenergic Receptor, Alpha 2 (Adra2), Non-selective Binding (AID 2283299). Put shortly:
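Filter-based scintillation counting of radioligand binding to rat cortical membrane receptors, measured 1.25 hours post-dosing; loss of signal versus DMSO indicates displacement. Initial single-concentration duplicate at 25 uM, then concentration series.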

In test [13] the target is human Vasopressin 1A Receptor (V1A), AVPR1A (gene 552) (UniProt P37288). Briefly: NVS_GPCR_hV1A: NovaScreen (NVS) G Protein-Coupled Receptor Assay for human Vasopressin 1A Receptor (V1A) (AID 2283284). Put shortly:
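Single-concentration duplicate screen at 25 uM, with concentration-response follow-up (top 50 uM) for actives. The assay measured displacement of a radioligand from human platelet-derived receptor after 1.5 h, detected by filtration and scintillation counting.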

For test [14], the target named is rat Serotonin, 5-Hydroxytryptamine Receptor 1 (5HT1), Non-Selective Binding, Htr1a (gene 24473) (UniProt P19327). Briefly: NVS_GPCR_r5HT1_NonSelective: NovaScreen (NVS) G Protein-Coupled Receptor Assay for rat Serotonin, 5-Hydroxytryptamine Receptor 1 (5HT1), Non-Selective Binding (AID 2283286). In outline: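 Binding of a radioligand to rat cortex membranes is read by filtration and scintillation counting after 1 h. Compounds were screened at 25 uM in duplicate. Actives were then titrated to a top of 50 uM. DMSO is the baseline.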
Chain of rat Serotonin, 5-Hydroxytryptamine Receptor 1 (5HT1), Non-Selective Binding, Htr1a (gene 24473) (P19327 whole entry, looked up): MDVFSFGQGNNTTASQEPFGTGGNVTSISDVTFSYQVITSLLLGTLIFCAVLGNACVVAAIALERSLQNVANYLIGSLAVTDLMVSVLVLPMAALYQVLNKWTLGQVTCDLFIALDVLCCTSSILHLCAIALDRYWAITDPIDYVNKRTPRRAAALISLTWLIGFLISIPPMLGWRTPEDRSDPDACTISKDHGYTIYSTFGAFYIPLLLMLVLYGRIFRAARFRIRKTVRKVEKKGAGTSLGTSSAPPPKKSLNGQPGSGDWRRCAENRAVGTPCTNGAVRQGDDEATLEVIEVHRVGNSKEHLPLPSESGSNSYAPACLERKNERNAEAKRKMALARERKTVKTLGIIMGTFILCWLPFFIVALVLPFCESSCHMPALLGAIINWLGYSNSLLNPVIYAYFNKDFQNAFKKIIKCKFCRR

Test [15] concerns rabbit Platelet Activating Factor Receptor (PAF), gene 100354046. As to the kind of experiment: NVS_GPCR_rabPAF: NovaScreen (NVS) G Protein-Coupled Receptor Assay for rabbit Platelet Activating Factor Receptor (PAF) (AID 2283287). In outline: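 Rabbit platelet membrane preparation; radioligand displacement read by filter-based scintillation counting 1 h after dosing, loss of signal versus DMSO. Primary screen in duplicate at 25 uM, actives followed up in concentration series.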

“And” between values parts separate entries of the source, which are not always exact repeats. Identical values can stand only once. Inconclusive results are not listed. Some structures have more than one record in an assay (separate samples or runs), and their calls can disagree. The source made the active and inactive calls. Rule for the calls: active = hit-call score of the fitted dose curve at least 0.9, where 1 is the maximum; inconclusive = response in the unintended direction; inactive = score below 0.9.

Chain of rat Adrenergic Receptor, Alpha 2 (Adra2), Non-selective Binding, Adra2a (gene 25083) (P22909 whole entry, looked up): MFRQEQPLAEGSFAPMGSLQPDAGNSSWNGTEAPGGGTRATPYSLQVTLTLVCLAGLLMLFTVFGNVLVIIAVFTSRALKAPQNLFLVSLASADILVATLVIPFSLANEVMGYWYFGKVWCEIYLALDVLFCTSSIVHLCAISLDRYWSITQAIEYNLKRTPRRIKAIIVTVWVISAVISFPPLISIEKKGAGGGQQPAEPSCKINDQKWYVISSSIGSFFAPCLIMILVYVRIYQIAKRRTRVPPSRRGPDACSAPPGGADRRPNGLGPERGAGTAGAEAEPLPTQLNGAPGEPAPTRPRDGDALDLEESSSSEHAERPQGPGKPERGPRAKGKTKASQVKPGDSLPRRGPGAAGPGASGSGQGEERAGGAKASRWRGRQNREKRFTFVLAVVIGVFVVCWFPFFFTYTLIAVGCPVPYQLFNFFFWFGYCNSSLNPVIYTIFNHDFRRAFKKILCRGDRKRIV
Chain of guinea pig Serotonin, 5-Hydroxytryptamine Receptor 4 (5HT4), HTR4 (gene 100135548) (O70528 whole entry, looked up): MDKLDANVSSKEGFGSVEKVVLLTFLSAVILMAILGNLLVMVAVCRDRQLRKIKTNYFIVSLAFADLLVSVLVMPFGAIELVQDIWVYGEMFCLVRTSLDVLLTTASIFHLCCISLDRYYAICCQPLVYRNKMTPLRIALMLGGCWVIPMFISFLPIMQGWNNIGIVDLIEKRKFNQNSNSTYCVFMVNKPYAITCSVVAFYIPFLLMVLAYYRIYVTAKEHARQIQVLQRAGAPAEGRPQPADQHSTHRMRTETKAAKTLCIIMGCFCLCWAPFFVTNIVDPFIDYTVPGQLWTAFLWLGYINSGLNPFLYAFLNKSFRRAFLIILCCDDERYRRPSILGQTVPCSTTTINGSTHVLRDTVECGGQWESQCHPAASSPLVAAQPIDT
Chain of Adra2b (gene 24174) (P19328 whole entry, looked up): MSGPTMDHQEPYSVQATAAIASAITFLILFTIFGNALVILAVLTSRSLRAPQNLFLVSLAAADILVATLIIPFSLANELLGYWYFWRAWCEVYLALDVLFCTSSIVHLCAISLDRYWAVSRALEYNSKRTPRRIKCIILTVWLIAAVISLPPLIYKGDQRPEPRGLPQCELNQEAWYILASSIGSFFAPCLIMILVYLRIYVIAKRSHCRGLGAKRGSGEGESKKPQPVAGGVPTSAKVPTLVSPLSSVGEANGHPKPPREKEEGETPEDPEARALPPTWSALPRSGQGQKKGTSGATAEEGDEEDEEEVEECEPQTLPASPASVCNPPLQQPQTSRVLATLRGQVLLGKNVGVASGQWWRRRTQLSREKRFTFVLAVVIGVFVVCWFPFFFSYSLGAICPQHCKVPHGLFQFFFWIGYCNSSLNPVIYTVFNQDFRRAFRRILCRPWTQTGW
Chain of human Opioid Receptor Delta 1 (Opiate D1), OPRD1 (gene 4985) (P41143 whole entry, looked up): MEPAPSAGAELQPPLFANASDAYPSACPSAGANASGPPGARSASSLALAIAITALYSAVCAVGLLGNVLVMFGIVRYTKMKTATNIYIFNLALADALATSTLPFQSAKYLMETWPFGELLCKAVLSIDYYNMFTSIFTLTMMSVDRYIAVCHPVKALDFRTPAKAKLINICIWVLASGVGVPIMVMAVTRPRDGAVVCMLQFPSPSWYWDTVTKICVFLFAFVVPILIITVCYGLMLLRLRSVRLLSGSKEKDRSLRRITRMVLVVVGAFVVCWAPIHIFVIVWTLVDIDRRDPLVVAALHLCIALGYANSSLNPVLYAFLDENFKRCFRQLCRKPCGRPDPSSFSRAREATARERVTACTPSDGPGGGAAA
Chain of human Thromboxane A2 Receptor (TXA2), TBXA2R (gene 6915) (P21731 whole entry, looked up): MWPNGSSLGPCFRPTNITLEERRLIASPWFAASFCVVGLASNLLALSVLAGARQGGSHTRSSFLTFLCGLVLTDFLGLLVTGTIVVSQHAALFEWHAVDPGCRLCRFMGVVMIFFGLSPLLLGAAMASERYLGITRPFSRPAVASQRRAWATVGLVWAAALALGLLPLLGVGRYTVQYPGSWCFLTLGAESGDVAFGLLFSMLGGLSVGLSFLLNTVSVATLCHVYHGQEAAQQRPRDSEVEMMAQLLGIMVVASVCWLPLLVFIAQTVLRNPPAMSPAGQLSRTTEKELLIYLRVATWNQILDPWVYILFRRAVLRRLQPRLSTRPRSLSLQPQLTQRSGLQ
Chain of guinea pig Bradykinin Receptor B2 (BK2), BDKRB2 (gene 100135486) (O70526 whole entry, looked up): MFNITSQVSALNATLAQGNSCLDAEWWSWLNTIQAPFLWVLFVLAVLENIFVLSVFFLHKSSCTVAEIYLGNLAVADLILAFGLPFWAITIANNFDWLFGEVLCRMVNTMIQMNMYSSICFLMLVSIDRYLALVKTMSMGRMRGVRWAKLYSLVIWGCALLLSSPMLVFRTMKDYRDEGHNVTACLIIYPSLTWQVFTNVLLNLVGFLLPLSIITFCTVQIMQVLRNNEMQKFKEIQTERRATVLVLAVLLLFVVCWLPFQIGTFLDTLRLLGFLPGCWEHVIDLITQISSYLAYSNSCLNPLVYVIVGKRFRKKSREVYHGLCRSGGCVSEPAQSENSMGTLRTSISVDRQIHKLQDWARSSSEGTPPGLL
Chain of rat Neurokinin-1 Receptor (NK1), Tacr1 (gene 24807) (P14600 whole entry, looked up): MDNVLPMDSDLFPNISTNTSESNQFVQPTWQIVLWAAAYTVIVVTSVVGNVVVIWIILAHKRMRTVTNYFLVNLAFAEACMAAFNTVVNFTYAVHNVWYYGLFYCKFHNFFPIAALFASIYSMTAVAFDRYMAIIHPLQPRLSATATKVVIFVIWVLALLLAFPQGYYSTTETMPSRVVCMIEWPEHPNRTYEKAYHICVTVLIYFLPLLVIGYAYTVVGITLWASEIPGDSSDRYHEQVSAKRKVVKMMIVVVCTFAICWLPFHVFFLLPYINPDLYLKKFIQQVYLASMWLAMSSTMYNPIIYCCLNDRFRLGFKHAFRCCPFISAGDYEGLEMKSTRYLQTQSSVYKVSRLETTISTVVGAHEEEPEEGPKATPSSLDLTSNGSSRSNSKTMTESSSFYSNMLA
Chain of rat Adrenergic, Alpha 1A Receptor (Adra1A), Adra1a (gene 29412) (P43140 whole entry, looked up): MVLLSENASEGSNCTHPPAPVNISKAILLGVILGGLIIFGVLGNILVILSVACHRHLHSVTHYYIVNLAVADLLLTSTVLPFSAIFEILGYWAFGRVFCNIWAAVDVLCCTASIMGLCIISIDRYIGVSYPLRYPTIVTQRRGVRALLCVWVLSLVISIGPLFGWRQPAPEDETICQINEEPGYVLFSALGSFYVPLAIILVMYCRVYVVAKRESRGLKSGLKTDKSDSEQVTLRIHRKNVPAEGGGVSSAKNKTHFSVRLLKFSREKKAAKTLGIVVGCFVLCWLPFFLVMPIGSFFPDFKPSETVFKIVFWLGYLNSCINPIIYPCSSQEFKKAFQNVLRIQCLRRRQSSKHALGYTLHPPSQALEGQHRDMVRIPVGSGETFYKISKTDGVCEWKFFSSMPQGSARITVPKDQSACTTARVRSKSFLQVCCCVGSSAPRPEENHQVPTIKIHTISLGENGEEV
Chain of human Vasopressin 1A Receptor (V1A), AVPR1A (gene 552) (P37288 whole entry, looked up): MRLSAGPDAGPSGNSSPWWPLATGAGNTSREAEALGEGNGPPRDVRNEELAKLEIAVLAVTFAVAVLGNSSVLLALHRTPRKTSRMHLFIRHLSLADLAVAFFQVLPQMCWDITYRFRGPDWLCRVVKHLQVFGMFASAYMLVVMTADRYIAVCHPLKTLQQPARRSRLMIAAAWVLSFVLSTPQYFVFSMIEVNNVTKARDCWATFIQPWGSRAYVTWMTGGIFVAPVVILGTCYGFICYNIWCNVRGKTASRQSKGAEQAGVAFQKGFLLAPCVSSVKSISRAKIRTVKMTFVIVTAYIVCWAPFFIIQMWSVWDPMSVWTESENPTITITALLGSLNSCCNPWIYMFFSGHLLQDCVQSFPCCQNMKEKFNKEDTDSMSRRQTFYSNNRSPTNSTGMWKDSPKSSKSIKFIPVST

With `CCCOC(=O)c1ccc(C(=O)OCCC)nc1`, the result in test [1] was inactive.
As for `CCCOC(=O)NCCCN(C)C`, in test [2], the AC50 (in general, the midpoint of the concentration-response curve, whichever way the signal moves) is 18.1 µM (active).
For the compound `C#C[C@]1(O)CC[C@H]2[C@@H]3CCC4=CC(=O)CC[C@@H]4[C@H]3CC[C@@]21CC`, in test [3], the compound was called inactive.
In the case of `CCOC(=O)[C@H](C)Oc1ccc(Oc2nc3ccc(Cl)cc3o2)cc1`, the compound was classed as inactive in [4].
`C[C@]12C[C@H](O)[C@H]3[C@@H](CCC4=CC(=O)CC[C@@]43C)[C@@H]1CC[C@@H]2C(=O)CO`: the AC50 in test [5] is 39 µM (active). The outcome in the test with Adra2b (gene 24174) was inactive.
Turning to `C=CCOC(Cn1ccnc1)c1ccc(Cl)cc1Cl` (centres undefined), the AC50 in [6] is 4.96 µM (active); in test [7] it was 5.39 µM (active); in [8] it was 17.3 µM (active); with Adra2b (gene 24174), 6.96 µM (active); in test [3] it was 37.8 µM (active).
As for `CC(C)(c1ccc(O)cc1)c1ccc(O)cc1`, the AC50 in [6] is 11.2 µM (active); in test [9], 10.3 µM (active) and 5.04 µM (active); in test [10], 18.6 µM (active) and 19 µM (active); in test [11], 31.2 µM (active) and 19.2 µM (active) and 16.3 µM (active); in test [7], 10.4 µM (active) and 24.2 µM (active) and 15.1 µM (active). Moreover, the outcome (in [9]; in test [12]; with Adra2b (gene 24174)) was inactive.
Regarding `S=C(S)NCCNC(=S)S.[Mn+2].[S-]C([S-])=NCCN=C([S-])[S-].[Zn+2]`, the compound was classed as inactive in test [6], in [13], in [14], in [15], in [7] and in test [12]. Further, the AC50 is 9.72 µM (active) and 9.3 µM (active) and 26.6 µM (active) in test [1]; 31.1 µM (active) in test [7]; 12.5 µM (active) and 15.4 µM (active) in [12].
In the case of `COC(=O)c1c(Cl)nn(C)c1S(=O)(=O)NC(=O)Nc1nc(OC)cc(OC)n1`, in [15], the call was inactive.
